Laboratory results taken from PubChem BioAssay (NCI).
Compounds without any hit were thinned out: in the full panel of roughly 79,000, 15% have a hit. Activity calls are given as the source filed them. No stated cut-off is given here; in the data, active means growth inhibition above about 70%; inactive means the rest.

Experiments:
[1] = NCI Yeast Anticancer Drug Screen. Data for the rad50EPP+ strain (AID 151);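 further: 0% = growth of vehicle-treated control cultures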; details: S. cerevisiae rad50 mutant strain, hits give high values
How it was run: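 In this screen, rad50EPP+ yeast were exposed to compounds. Growth inhibition was scored against vehicle-treated controls.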

[2] = NCI Yeast Anticancer Drug Screen. Data for the mgt1 strain (AID 153); details: S. cerevisiae mgt1 mutant growth inhibition, hits give high values
How it was run: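 mgt1 strain exposed; growth vs vehicle control recorded as inhibition.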

[3] = NCI Yeast Anticancer Drug Screen. Data for the rad50 strain (AID 155);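 further: 0% = growth of vehicle-only cultures of the same strain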; details: S. cerevisiae rad50 strain growth inhibition, hits give high values
How it was run: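 Cells are treated with compound, grown, and their growth is then scored against vehicle-only cultures of the same repair-deficient yeast strain.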

[4] = NCI Yeast Anticancer Drug Screen. Data for the mec2-1 strain (AID 157); details: S. cerevisiae mec2-1 strain, hits give high values
How it was run: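 Vehicle-treated cultures served as reference for growth inhibition of compound-exposed mec2-1 yeast.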

[5] = NCI Yeast Anticancer Drug Screen. Data for the rad14 strain (AID 159);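 further: 0% = growth of vehicle-treated control cultures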; details: S. cerevisiae rad14 strain growth inhibition, hits give high values
How it was run: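 Readout: yeast growth inhibition, referenced to vehicle-only cultures. Strain bears a defined alteration in DNA damage repair.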

[6] = NCI Yeast Anticancer Drug Screen. Data for the sgs1 mgt1 strain (AID 161);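 further: 0% = growth of cultures given vehicle only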; details: S. cerevisiae sgs1 mgt1 strain, hits give high values
How it was run: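 Mutant yeast exposed to compound; growth scored against vehicle-only wells.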

[7] = NCI Yeast Anticancer Drug Screen. Data for the CLN2oe strain (AID 163);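 further: 0% = growth of vehicle-only control cultures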; details: S. cerevisiae CLN2oe strain, hits give high values
How it was run: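 Inhibition relative to vehicle-treated yeast is reported. Cells: strain with genetic alteration in cell-cycle control, grown with compound.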

[8] = NCI Yeast Anticancer Drug Screen. Data for the cln2 rad14 strain (AID 165);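 further: 0% = growth equal to vehicle treated cultures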; details: S. cerevisiae cln2 rad14 strain, hits give high values
How it was run: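 Each compound was tested on cln2 rad14 yeast. Inhibition of growth was calculated against vehicle-exposed controls.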

[9] = NCI Yeast Anticancer Drug Screen. Data for the wt2 strain (AID 169);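 further: 0% = growth of vehicle-treated yeast cultures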; details: S. cerevisiae wt2 strain growth inhibition, hits give high values
How it was run: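 Inhibition of yeast growth was determined after compound treatment, normalised to controls receiving only vehicle.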

[10] = NCI Yeast Anticancer Drug Screen. Data for the mlh1 strain (AID 171);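 further: 0% = growth of vehicle-treated control cultures of the same strain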; details: S. cerevisiae mlh1 strain growth inhibition, hits give high values
How it was run: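 Vehicle-normalised growth inhibition of a repair- or checkpoint-altered yeast strain following compound treatment.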

[11] = NCI Yeast Anticancer Drug Screen. Data for the sgs1 strain (AID 173);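 further: 0% = growth of vehicle-only control cultures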; details: S. cerevisiae sgs1 mutant, hits give high values
How it was run: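 Screen format: yeast with repair or checkpoint alterations, compound exposure, growth read relative to vehicle.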

[12] = NCI Yeast Anticancer Drug Screen. Data for the mlh1 rad18 strain (AID 175); details: S. cerevisiae mlh1 rad18 strain growth inhibition, hits give high values
How it was run: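 Vehicle-treated cultures served as the reference for growth inhibition in a yeast strain carrying DNA damage repair alterations exposed to each compound.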

[13] = NCI Yeast Anticancer Drug Screen. Data for the rad18 strain (AID 177); details: S. cerevisiae rad18 mutant growth inhibition, hits give high values
How it was run: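 Test articles were incubated with altered yeast defective in DNA damage repair. Results are given as inhibition of growth versus vehicle.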

[14] = NCI Yeast Anticancer Drug Screen. Data for the bub3 strain (AID 167); details: S. cerevisiae bub3 mutant strain, hits give high values
How it was run: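 Part of a panel of yeast mutants defective in DNA damage repair or cell cycle regulation. Each strain is grown with compound, and inhibition is calculated relative to solvent-treated cultures.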

[15] = at 5.0 µM (retest, dose inferred, filed as 0.5)
[16] = at 50.0 µM (retest, dose inferred, filed as 5.0)

Measured: growth inhibition

CCCCCCCCCC[Se]C#N
inactive: [1]; at 1.2 µM 4% | [1]; at 3.7 µM 6% | [1]; at 11.0 µM 23% | [2]; at 1.2 µM -2% | [2]; at 3.7 µM 0% | [2]; at 11.0 µM 0% | [2]; at 33.0 µM 16% | [3]; at 1.2 µM 2% | [3]; at 3.7 µM -38% | [3]; [15] 30% | [3]; at 11.0 µM 14% | [3]; at 33.0 µM 52% | [4]; at 1.2 µM 1% | [4]; at 3.7 µM 4% | [4]; [15] 30% | [4]; at 11.0 µM 6% | [4]; at 33.0 µM 19% | [5]; at 1.2 µM -1% | [5]; at 3.7 µM -2% | [5]; at 11.0 µM 4% | [5]; at 33.0 µM 31% | [6]; [15] 46% | [7]; at 1.2 µM -1% | [7]; at 3.7 µM 0% | [7]; at 11.0 µM -4% | [7]; at 33.0 µM -7% | [7]; at 100.0 µM -3% | [8]; [15] 15% | [9]; at 1.2 µM -2% | [9]; at 3.7 µM 7% | [9]; at 11.0 µM -1% | [9]; at 33.0 µM -2% | [10]; at 1.2 µM -1% | [10]; at 3.7 µM 0% | [10]; at 11.0 µM 6% | [10]; at 33.0 µM 26% | [11]; at 1.2 µM -1% | [11]; at 3.7 µM 1% | [11]; at 11.0 µM 13% | [11]; at 33.0 µM 54% | [12]; [15] 51% | [13]; at 1.2 µM 4% | [13]; at 3.7 µM 6% | [13]; at 11.0 µM 18% | [13]; at 33.0 µM 63%
active: [1]; at 33.0 µM 76% | [1]; at 100.0 µM 97% | [2]; at 100.0 µM 95% | [3]; [16] 99% | [3]; at 50.0 µM 99.4% | [3]; at 100.0 µM 97% | [4]; [16] 99% | [4]; at 50.0 µM 99.6% | [4]; at 100.0 µM 77% | [5]; at 100.0 µM 99% | [6]; [16] 99% | [6]; at 50.0 µM 99.3% | [8]; [16] 99% | [8]; at 50.0 µM 97.3% | [9]; at 100.0 µM 79% | [10]; at 100.0 µM 90% | [11]; at 100.0 µM 96% | [12]; [16] 99% | [12]; at 50.0 µM 99.3% | [13]; at 100.0 µM 98%

ClC1=C(Cl)C(Cl)(Cl)SS1
active: [3]; [15] 100% | [3]; [16] 99% | [3]; at 50.0 µM 88.7% | [4]; [15] 100% | [4]; [16] 99% | [4]; at 50.0 µM 91.5% | [6]; [15] 100% | [6]; [16] 99% | [6]; at 50.0 µM 92.1% | [8]; [15] 100% | [8]; [16] 99% | [8]; at 50.0 µM 91.5% | [14]; [15] 100% | [14]; [16] 99% | [14]; at 50.0 µM 89.3% | [12]; [15] 99% | [12]; [16] 99%

c1ccc2c(NCCCCCCCCNc3c4ccccc4nc4ccccc34)c3ccccc3nc2c1
inactive: [6]; [15] 64% | [8]; [15] 44% | [8]; at 50.0 µM 46.7% | [14]; [15] 68% | [14]; [16] 49%
active: [3]; [15] 87% | [3]; [16] 97% | [3]; at 50.0 µM 85.3% | [4]; [15] 89% | [4]; [16] 98% | [4]; at 50.0 µM 87.5% | [6]; [16] 90% | [6]; at 50.0 µM 75.4% | [8]; [16] 83% | [14]; at 50.0 µM 80.2% | [12]; [15] 91% | [12]; [16] 97%
